Data as given in ChEMBL document CHEMBL3433997, “St. Jude Leishmania screening dataset” (2016).

Legend:
Format in all cases: functional
[1] = target: Solute carrier family 2, facilitated glucose transporter member 1 (Homo sapiens) (UniProt P11166); test: ST_JUDE_LEISH: Cytotoxicity at 2uM final concentration against transgenic Leishmania Mexicana promastigotes LmGLUT1 that are glucose transport deficient and complemented with the human glucose transporter GLUT1. Activity is measured by DNA content using SYBR green in vitro
Solute carrier family 2, facilitated glucose transporter member 1 (Homo sapiens), sequence (P11166 whole entry): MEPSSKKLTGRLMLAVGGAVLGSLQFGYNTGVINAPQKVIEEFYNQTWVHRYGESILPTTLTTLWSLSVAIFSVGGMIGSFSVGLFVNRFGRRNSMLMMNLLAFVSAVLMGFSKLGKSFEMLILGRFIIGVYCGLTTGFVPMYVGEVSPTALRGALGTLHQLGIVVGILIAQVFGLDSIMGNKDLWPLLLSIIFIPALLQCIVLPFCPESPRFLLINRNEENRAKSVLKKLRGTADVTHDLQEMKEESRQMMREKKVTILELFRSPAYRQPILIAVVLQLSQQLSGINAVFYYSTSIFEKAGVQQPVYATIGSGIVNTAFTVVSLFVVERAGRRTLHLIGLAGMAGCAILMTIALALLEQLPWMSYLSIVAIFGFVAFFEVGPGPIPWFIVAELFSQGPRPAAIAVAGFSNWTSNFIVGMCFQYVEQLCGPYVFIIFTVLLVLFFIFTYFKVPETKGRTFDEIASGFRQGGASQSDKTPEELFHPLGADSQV

[2] = target: Hexose transporter 1 (Plasmodium falciparum) (UniProt O97467); test: ST_JUDE_LEISH: Cytotoxicity at 2uM final concentration against transgenic Leishmania Mexicana promastigotes LmPfHT that are glucose transport deficient and complemented with the Plasmodium falciparum hexose transporter. Activity is measured by DNA content using SYBR green in vitro
[3] = target: Glucose transporter (Leishmania mexicana) (UniProt O61059); test: ST_JUDE_LEISH: Cytotoxicity at 2uM final concentration against transgenic Leishmania Mexicana promastigotes LmGT2 that are glucose transport deficient and complemented with the L. Mexicana glucose transporter 2. Activity is measured by DNA content using SYBR green in vitro

Structure (SMILES) | inhibition [1] [%] | inhibition [2] [%] | inhibition [3] [%]
CCOc1ccc(N2CCN(CCCCNC(=O)c3ccc(NC(=O)c4ccc(Cl)cc4)cc3)CC2)c(OCC)c1 | 1.06 | 1.88 | 2.35
Cc1ccc(O)cc1Nc1ccnc2cc(-c3ccccn3)ccc12 | 5.99 | 4.26 | 3.28
Cc1ccc(NC(=O)c2ccc(CN3CCCN(Cc4cccc(Cl)c4)CC3)cc2)cc1C | 3.09 | 3.31 | 2.64
Cc1[nH]c(C)c(-c2ccc(-c3ccc(Cl)cc3)nc2)c(=O)c1Br | -0.04 | -0.24 | -1.28
O=C(c1cccc(-c2cccc(-c3nc4cc(F)ccc4[nH]3)c2)c1)N1CCCCC1CN1CCC(O)C1 (stereo not given) | 0.52 | -0.32 | 0.51
COc1ccc(CNc2nccc3ccc(-c4ccc(N)nc4)cc23)cc1 | -2.02 | -0.06 | -0.73
CC(C)c1cc2c(ccc3nc(N)nc(N)c32)o1 | 3.76 | 5.34 | 2.93
COc1ccc(Cl)cc1-c1nc(C(=O)NCCN2CCCCC2)c(C(C)C)s1 | -3.64 | -0.2 | 3.06
COC(=O)c1cccc(NC(=O)NCCNc2ccnc(Nc3ccc(F)cc3)n2)c1 | 4.31 | 3.02 | 2.45
Cc1ccc(/C=C/C(=O)NCCCCCN2CCCN(C(=O)Nc3ccc(Cl)c(Cl)c3)CC2)cc1 | 1.97 | 2.34 | 4.4
CCNc1cc(C)nc(Nc2ccc(NC(=O)c3ccccc3Cl)cc2)n1 | 6.51 | 8.33 | 5.34
CCCn1c(O)nnc1SCC(=O)Nc1cc(C(F)(F)F)ccc1Cl | 6.43 | 4.55 | 6.33
CCc1nc(N)nc(N)c1-c1ccc(C(C)(C)C)cc1 | 13 | 3.45 | 0.88
FC(F)(F)c1ccc2c(NCCCNc3ccnc4cc(C(F)(F)F)ccc34)ccnc2c1 | -2.25 | 3.22 | -4.41
Cc1cnc(NCCc2ccc(F)cc2)nc1NCCC(=O)Nc1ccccc1 | 4.88 | 4.76 | 2.38
CC1CCc2c(C(=O)N3CCc4ccccc4C3)csc2C1 (stereo not given) | 1.39 | 0.87 | 0
CN1CCC(NCc2ccc(-c3cccc(S(=O)(=O)NCC4CCCO4)c3)cc2)CC1 (stereo not given) | 0.62 | 3.18 | 6.61
Nc1ncc(-c2ccc3nccc(-c4ccncc4)c3c2)cc1S(=O)(=O)N1CCOCC1 | 5.11 | 3.05 | 1.27

Structure (SMILES) | inhibition [1] [%] | inhibition [2] [%] | inhibition [3] [%]
O=C(NCC(CCN1CCC(c2c[nH]c3ccccc23)CC1)c1ccccc1)Nc1ccc(Cl)c(Cl)c1 (stereo not given) | 5.74 | 2.72 | 2.16
O=C(NOCc1ccccc1)c1cc(Cl)ccc1O | 2.44 | 3.78 | 2.15
COc1ccc2nc(/N=C3\NC(c4ccccn4)(c4ccccn4)C(=O)N3C)[nH]c2c1 | 11.7 | 11.1 | 9.86
CCCCN(CCCC)CCCCNc1c2ccc(Cl)cc2nc2ccc(OC)cc12 | 14.5 | 17.5 | 13.3
COc1ccc(F)cc1-c1ccc(C(=O)N2CCCN(c3ccc(C#N)cn3)CC2)cc1 | 0.86 | 0.21 | -5.82
CCCNCc1ccc(-c2ccc(CN(Cc3cccs3)C(=O)C3CCN(C)CC3)cc2)nc1 | 2.14 | 0.83 | -0.89
FC(F)(F)c1ccc2c(NCCNc3ccnc4cc(C(F)(F)F)ccc34)ccnc2c1 | 2.33 | 0.31 | 0.92
Brc1cc2c(cc1C=NNc1nc(=Nc3ccccc3)[nH]c(=Nc3ccccc3)[nH]1)OCO2 | 3.97 | 3.42 | -2.12
Cc1cc(N/N=C/c2ccccc2[N+](=O)[O-])c2ccccc2n1 | 3.96 | 5.28 | 2.51
Oc1ccc(CCNc2nc(NCCCOc3ccccc3-c3cccc(C(F)(F)F)c3)nc(N3CCNCC3)n2)cc1 | 4.36 | 4.82 | 5.07
CCOc1ccc(C(C)NC(=O)Nc2ccccc2)cc1OCC (stereo not given) | 4.28 | 2.66 | 2.96
CCOc1cc(C(=O)NCCCN2CCCCC2C)ccc1-c1nc2cc(Cl)ccc2[nH]1 (stereo not given) | 2.37 | 2.23 | 0.87
Cc1ccc2c(c1)c(-c1ccccc1)c(-c1ccccc1)n2CC(O)CN1CCN(CC=Cc2ccccc2)CC1 (stereo not given) | 0.38 | 1.97 | 0.7
COc1c(C2=CCN(CCCCNC(=O)c3ccc(-c4ccc(C#N)cc4)cc3)CC2)c(C)cc2c1C(C)(C)CCC2(C)C | 2.63 | 2.18 | 0.96
CCC[C@@H]([C@@H](CC1CCCCC1)C(=O)N[C@H](C(=O)Nc1nccc(N)n1)C(C)(C)C)N(O)C=O | 3.28 | 4.83 | 4.24
COc1ccc(-c2ccnc(-c3cccc(-c4ccccn4)n3)c2)cc1 | 7.03 | 24.9 | 2.98
c1ccc(CNc2cc(-c3ccccn3)nc(-c3ccccn3)n2)cc1 | 24.5 | 4.72 | 8.35
